Screening data deposited in PubChem BioAssay by several laboratories.
This is a sample that favours compounds with a hit; in the whole collection about 3.5% have one here.
BoNT-A LC inh2: BoNT/A light chain protease inhibitors, primary screen, biochemical, flow cytometry, MLPCN library. AID 588499, 2011. multiplex microsphere protease substrate cleavage. inhibition, % at 10 µM. Botulinum neurotoxin type A light chain protease (Clostridium botulinum A str. ATCC 3502). 0.17% of 360,000 active
BoNT F protease: BoNT/F light chain protease inhibitors, primary screen, biochemical, flow cytometry, MLPCN library. inhibition, % at 10 µM. Multiplex microsphere protease cleavage assay. 0.22% of 360,000 active. Botulinum neurotoxin type F light chain protease (Clostridium botulinum). AID 588497, 2011; in the data active = inhibition above about 35%, passing the limit was not always enough; inconclusive = no clear call, values can overlap the other calls
Anthrax LF inh2: Bacillus anthracis LF protease inhibitors, primary screen, biochemical, multiplex microsphere, MLPCN library; AID 588501, 2011; inhibition, % at 10 µM; 0.12% of 360,000 active; multiplex microsphere protease cleavage assay; Lethal factor (Bacillus anthracis), P15917
Target sequence (P15917 whole entry, looked up): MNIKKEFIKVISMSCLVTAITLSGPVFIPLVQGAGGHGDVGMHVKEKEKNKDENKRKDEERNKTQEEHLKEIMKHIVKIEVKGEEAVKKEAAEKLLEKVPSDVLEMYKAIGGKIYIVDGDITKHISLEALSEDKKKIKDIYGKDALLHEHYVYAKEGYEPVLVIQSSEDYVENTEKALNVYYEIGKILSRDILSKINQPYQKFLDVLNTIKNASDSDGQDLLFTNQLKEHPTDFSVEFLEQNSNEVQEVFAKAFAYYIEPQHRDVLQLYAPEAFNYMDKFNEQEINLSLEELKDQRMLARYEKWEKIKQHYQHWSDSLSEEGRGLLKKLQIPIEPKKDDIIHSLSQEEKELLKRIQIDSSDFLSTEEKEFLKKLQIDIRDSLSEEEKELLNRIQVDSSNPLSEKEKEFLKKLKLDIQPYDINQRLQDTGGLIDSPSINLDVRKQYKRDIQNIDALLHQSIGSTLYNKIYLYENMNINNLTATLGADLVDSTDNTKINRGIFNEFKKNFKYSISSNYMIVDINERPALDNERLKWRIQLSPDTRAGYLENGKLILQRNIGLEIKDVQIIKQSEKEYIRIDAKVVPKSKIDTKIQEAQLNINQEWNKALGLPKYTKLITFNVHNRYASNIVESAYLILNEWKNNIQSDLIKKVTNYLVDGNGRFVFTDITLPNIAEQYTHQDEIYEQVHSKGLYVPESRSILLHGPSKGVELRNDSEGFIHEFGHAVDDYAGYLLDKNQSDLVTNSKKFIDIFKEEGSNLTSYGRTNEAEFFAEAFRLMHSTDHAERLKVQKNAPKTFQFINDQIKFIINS
BJeLR lethal: MLPCN primary cell-based screen for lethality selective to Ras in HRASV12 cells | inhibition, % (concentration not given with the values) | BJeLR (HRASV12) viability, CellTiter-Glo ATP luminescence, 48 h | 0.17% of 300,000 active; in the data active = inhibition above about 50%; inconclusive = no clear call, values can overlap the other calls
Bead autofluor: compound fluorescence in toxin protease inhibitor counterscreen; compound autofluorescence counterscreen, microsphere flow cytometry; hits give high values; fluorescence intensity (no concentration beside the values); 3.1% of 360,000 active; AID 624483; in the data active = fluorescence intensity above about 16000; inconclusive = no clear call, values can overlap the other calls
Numbers stand for hits. Cut-off read from the data, not from the text of the source, unless noted: active = inhibition above about 30%; inconclusive = no clear call, values can overlap the other calls; inactive = below that.

For Cc1ccc(/C=N/n2c(-c3ccccc3)n[nH]c2=S)cc1 the results were BoNT-A LC inh2 inactive, BoNT F protease inactive, Anthrax LF inh2 inactive, BJeLR lethal inactive and Bead autofluor inactive.
For O=C(Nc1ccc(Oc2ccccc2)cc1)c1csc([C@H]2C[C@H](O)[C@@H](CO)O2)n1 the results were BoNT-A LC inh2 inactive, BoNT F protease inactive, Anthrax LF inh2 inactive and Bead autofluor inactive.
For CCN(CC)C(=O)CSc1nnc(-c2ccncc2)n1N the results were BoNT-A LC inh2 inactive, BoNT F protease inactive, Anthrax LF inh2 inactive, BJeLR lethal inactive and Bead autofluor 16267.
Screening O=C(O)Cn1nc2c3c(cccc3c1=O)-c1ccccc1-2 returned BoNT-A LC inh2 inactive, BoNT F protease inactive, Anthrax LF inh2 inactive, BJeLR lethal inactive and Bead autofluor inactive.
For CC(C)(C)C1CCC(CN2CCC(CN3C(=O)C(=O)NC[C@@H]3Cc3ccccc3)CC2)CC1 (stereo partly drawn) the results were BoNT-A LC inh2 inactive, BoNT F protease inactive, Anthrax LF inh2 inactive and Bead autofluor inactive.
`CCc1nnc(NC(=O)c2ccc3c(c2)C(=O)N(CC)C3=O)s1` gave BoNT-A LC inh2 inactive, BoNT F protease inactive, Anthrax LF inh2 inactive, BJeLR lethal inactive and Bead autofluor 23383.
For CCn1nc(NS(=O)(=O)c2ccc(F)cc2)c2cc3cccc(C)c3nc21 the results were BoNT-A LC inh2 inactive, BoNT F protease inactive, Anthrax LF inh2 inactive, BJeLR lethal inactive and Bead autofluor inactive.
Cc1cc2c(c(C#N)c1C)NC=NC2C (stereo not drawn) was read as BoNT-A LC inh2 inactive, BoNT F protease inactive, Anthrax LF inh2 inactive and Bead autofluor inactive.
Screening O=C(N1CCOCC1)N1CCN(C(c2ccccc2)c2ccccc2)CC1 returned BoNT-A LC inh2 inactive, BoNT F protease inactive, Anthrax LF inh2 inactive, BJeLR lethal inactive and Bead autofluor 21654.
Screening CCC(=NCCO)c1c(O)n(-c2ccc(Cl)cc2)c(=O)[nH]c1=O returned BoNT-A LC inh2 inactive, BoNT F protease inactive, Anthrax LF inh2 inactive, BJeLR lethal inactive and Bead autofluor 23929.
COc1ccc(CC(=O)N2CCNC2=O)cc1 was read as BoNT-A LC inh2 inactive, BoNT F protease inactive, Anthrax LF inh2 inactive, BJeLR lethal inactive and Bead autofluor 19689.
Cc1c(NC(=S)/C=C2\N(C)c3ccccc3C2(C)C)c(=O)n(-c2ccccc2)n1C was read as BoNT-A LC inh2 inactive, BoNT F protease inactive, Anthrax LF inh2 inactive, BJeLR lethal inactive and Bead autofluor 19375.
For COc1cc(Br)cc2cc(C(=O)NCC3CCCO3)c(=O)oc12 (stereo not drawn) the results were BoNT-A LC inh2 inconclusive, BoNT F protease inactive, Anthrax LF inh2 inactive, BJeLR lethal inactive and Bead autofluor 22610.
Screening CC(=O)c1c(C)[nH]c(C(=O)COc2cc(C)cc(C)c2)c1C returned BoNT-A LC inh2 inactive, BoNT F protease inactive, Anthrax LF inh2 inactive, BJeLR lethal inactive and Bead autofluor 21911.
For CC(C)C(NC(=O)c1ccc(C(C)(C)C)cc1)C(=O)Nc1ccc(N2CCOCC2)cc1 (stereo not drawn) the results were BoNT-A LC inh2 inactive, BoNT F protease inactive, Anthrax LF inh2 inactive and Bead autofluor inactive.
COc1ccc(CCNC(=O)C2CCN(Cc3nc(-c4cccc(Cl)c4)oc3C)CC2)cc1OC was read as BoNT-A LC inh2 inactive, BoNT F protease inactive, Anthrax LF inh2 inactive, BJeLR lethal inactive and Bead autofluor inactive.
Screening CC1(c2ccccc2)CC(c2ccccc2)=C(C#N)C(=O)N1 (stereo not drawn) returned BoNT-A LC inh2 inactive, BoNT F protease inactive, Anthrax LF inh2 inactive and Bead autofluor inactive.
COc1ccc(-c2nc3c(n2O)CCC/C3=N\O)cc1 was read as BoNT-A LC inh2 inconclusive, BoNT F protease inactive, Anthrax LF inh2 inactive, BJeLR lethal inactive and Bead autofluor 21176.
`CC(=O)N1CCc2cc(NC(=O)c3ccc(C)cc3)ccc21` gave BoNT-A LC inh2 inactive, BoNT F protease inactive, Anthrax LF inh2 inactive and Bead autofluor 21491.
For Cc1nnc(NC(=O)c2ccc3c(c2)C(=O)N(CCC(C)C)C3=O)s1 the results were BoNT-A LC inh2 inactive, BoNT F protease inactive, Anthrax LF inh2 inactive, BJeLR lethal inactive and Bead autofluor 20485.
For Cn1c(=O)c2cc(NC(=S)NC3CCCCC3)ccc2n1-c1ccccc1 the results were BoNT-A LC inh2 inactive, BoNT F protease inactive, Anthrax LF inh2 inactive and Bead autofluor inactive.
`CN(Cc1cn(Cc2ccc(Cl)cc2)nn1)C1CN(Cc2cn(Cc3ccc(Cl)cc3)nn2)S(=O)(=O)C1` (stereo not drawn) gave BoNT-A LC inh2 inactive, BoNT F protease inactive, Anthrax LF inh2 inactive and Bead autofluor inactive.
`CCOCCCNC(=O)CCN1C(=O)c2ccccc2Sc2ncccc21` gave BoNT-A LC inh2 inactive, BoNT F protease inactive, Anthrax LF inh2 inactive, BJeLR lethal inactive and Bead autofluor inactive.
CCOC(=O)c1cc2c(=O)n3ccccc3nc2n(C(C)C)c1=NC(=O)c1c(-c2ccccc2Cl)noc1C was read as BoNT-A LC inh2 39, BoNT F protease inactive, Anthrax LF inh2 inactive, BJeLR lethal inactive and Bead autofluor inactive.
`COc1ccc([C@@H]2CC(=O)[C@@H]3CN(S(=O)(=O)c4ccc(C)cc4)[C@H](c4ccccc4)C[C@@H]3N2S(=O)(=O)c2ccccc2)cc1` gave BoNT-A LC inh2 inactive, BoNT F protease inactive, Anthrax LF inh2 inactive and Bead autofluor inactive.
N#CCc1c(C#N)c(N)nc(Nc2ccccc2)c1C#N was read as BoNT-A LC inh2 inactive, BoNT F protease inactive, Anthrax LF inh2 inactive, BJeLR lethal inactive and Bead autofluor inactive.
For COCC(C)NC(=O)c1ccc(N(C)C)cc1 (stereo not drawn) the results were BoNT-A LC inh2 inactive, BoNT F protease inactive, Anthrax LF inh2 inactive, BJeLR lethal inactive and Bead autofluor 17509.
For Cc1ccc(CN(C)CCc2ccccn2)cc1 the results were BoNT-A LC inh2 inactive, BoNT F protease inactive, Anthrax LF inh2 inactive, BJeLR lethal inactive and Bead autofluor inactive.
`CC(C)CCOc1cccc(OCC(=O)N(C)C2CCS(=O)(=O)C2)c1` (stereo not drawn) gave BoNT-A LC inh2 inactive, BoNT F protease inactive, Anthrax LF inh2 inactive, BJeLR lethal inactive and Bead autofluor 16885.
CCOC(=O)CSc1nc2ccccc2c(=O)n1CC1COc2ccccc2O1 (stereo not drawn) was read as BoNT-A LC inh2 inactive, BoNT F protease inactive, Anthrax LF inh2 inactive, BJeLR lethal inactive and Bead autofluor 22016.
Screening O=C(NN=Cc1c(O)ccc2ccccc12)c1ccc2c(c1)OCO2 returned BoNT-A LC inh2 inactive, BoNT F protease inactive, Anthrax LF inh2 inactive and Bead autofluor inactive.
`Cc1ccnc(NC(=O)CCc2c(C)nc3ncnn3c2C)c1` gave BoNT-A LC inh2 inactive, BoNT F protease inactive, Anthrax LF inh2 inactive, BJeLR lethal inactive and Bead autofluor 20457.
Screening COCCNc1nc(Nc2ccc(Cl)cc2F)c2sccc2n1 returned BoNT-A LC inh2 inactive, BoNT F protease inactive, Anthrax LF inh2 inactive and Bead autofluor inactive.
